Our source for the inhibition values is PubChem BioAssay.

Values without a mark were called inactive. How the calls were made is not given here.

This assay deals with Pantothenate synthetase (Mycobacterium tuberculosis (strain ATCC 25618 / H37Rv)) (UniProt P9WIL5). The assay is described as follows: Recombinant Mtb pantothenate synthetase (PanC) inhibitors, coupled enzyme, confirmatory (AID 375).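 Further: 0% = full reaction with vehicle and 100% = no enzyme background.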 The following applies: coupled enzyme assay; at 10 µM, hits give high values.
Sequence of Pantothenate synthetase (Mycobacterium tuberculosis (strain ATCC 25618 / H37Rv)) (P9WIL5 whole entry, looked up): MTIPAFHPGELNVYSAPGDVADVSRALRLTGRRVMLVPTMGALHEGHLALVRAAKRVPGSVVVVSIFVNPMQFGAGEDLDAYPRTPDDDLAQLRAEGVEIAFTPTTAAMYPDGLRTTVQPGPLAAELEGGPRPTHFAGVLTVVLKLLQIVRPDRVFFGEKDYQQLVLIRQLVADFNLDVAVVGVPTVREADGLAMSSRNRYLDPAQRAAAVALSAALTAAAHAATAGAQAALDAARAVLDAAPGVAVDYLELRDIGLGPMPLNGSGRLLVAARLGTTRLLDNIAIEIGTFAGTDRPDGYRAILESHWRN
Turning to `COc1ccccc1-c1nc(C#N)c(N2CCN(c3ccccc3)CC2)o1`, the inhibition – broadly, the change of the read-out against control, counted positive when it falls – was 0%.

As for `NC(=O)N1c2ccccc2C=Cc2ccccc21`, the inhibition is 0%.

`Nc1ccc(-n2c(N)c(C(=O)NCc3ccc4c(c3)OCO4)c3nc4ccccc4nc32)cc1`: the inhibition was 14%.

For the molecule `O=C(NCc1ccc(F)cc1)C1CCN(C(=O)NCc2ccccc2)CC1`, the inhibition is 0%.

As to `CCCCc1noc2c1/C(=N\O)CC(c1ccccc1)C2` (stereo unspecified), the inhibition is 3%.

Consider `CCCCCCC(C)n1[nH]c(=O)c2c(C)cc(=O)[nH]c21` (stereo unspecified), for which the inhibition is 5%.

`CC(NC(=O)CSc1n[nH]c(=O)n1C1CC1)C12CC3CC(CC(C3)C1)C2` (stereo unspecified): the inhibition was 3%.

For `Cc1cc(C)cc(NC(=O)N2CCC(c3nc4ccccc4o3)CC2)c1`, the inhibition is 7%.

For the molecule `C=CCn1c(SC(C)C(=O)NC2(C#N)CCCCC2)nnc1-c1ccc(OC)cc1` (stereo unspecified), the inhibition is 5%.

As to `Cc1cc(C(=O)NCCN2CCN(c3cccc(Cl)c3)CC2)n(-c2ccccc2)n1`, the inhibition was 0%.

Consider `O=C(CN1C(=O)c2cccc3cccc1c23)Nc1ccccc1C(=O)NCc1ccco1`, for which the inhibition is 0%.

Consider `COc1ccc(N2CCN(C(=O)C(C)(C)Oc3ccc(Cl)cc3)CC2)cc1`, for which the inhibition is 0%.

Consider `Cc1cc(=O)n2nc(N3CCC(C(=O)N4CCN(Cc5ccccc5)CC4)CC3)sc2n1`, for which the inhibition was 2%.

Consider `Clc1ccc(C2Nc3ccccc3-n3cccc32)cc1` (stereo unspecified), for which the inhibition is 0%.

Take `CC(C)[C@H](NC(=O)OC(C)(C)C)c1nnc(S(=O)(=O)Cc2c(F)cccc2Cl)o1`: the inhibition is 0%.

`COc1ccc(OC)c(NC(=O)c2cn(C)c(=O)c3cc(OC)c(OC)cc23)c1`: the inhibition was 1%.
